Results on 8 molecules are retold here after PubChem BioAssay (NCI).

The panel holds about 83,000 compounds, 20% with a hit somewhere; the sample as a whole holds those more often.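 Assay: single dose, 48 h. Readout: percent growth (0 = no net growth; negative = cell death). Active: <10.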 Unmarked numbers belong to inactive results. Active and inactive are the calls of the source.

Test systems include SR leukemia; RPMI-8226 leukemia; OVCAR-8 ovarian; OVCAR-5 ovarian; OVCAR-4 ovarian; SK-OV-3 ovarian; IGROV1 ovarian; OVCAR-3 ovarian; HS 578T breast; NCI/ADR-RES ovarian; T-47D breast; BT-549 breast; MDA-MB-435 melanoma; SW-620 colon; MCF7 breast; HCT-116 colon; HCC-2998 colon; KM12 colon; MDA-MB-468 breast.
Common to all, as to test: NCI-60 one-dose screen, 48 h (100 = growth as untreated, 0 = no growth, -100 = all killed)
Conditions in all cases: 10 µM unless noted

For the molecule `Nc1nn2c(-c3cc4ccccc4oc3=O)ccnc2c1N=Nc1ccccc1`, the growth is 59.1% in the test on SR leukemia; 105% in the test on RPMI-8226 leukemia; 42.2% in the test with OVCAR-8 ovarian; 82.3% with OVCAR-5 ovarian; 96.6% with OVCAR-4 ovarian; 60.1% with SK-OV-3 ovarian. Further, the growth in the test with IGROV1 ovarian was 47.5%; in the test on OVCAR-3 ovarian, 82.7%; with HS 578T breast, 75.8%; in the test with NCI/ADR-RES ovarian it was 47.2%; in the test on T-47D breast it was 85.9%; in the test with BT-549 breast, 29.5%. Further, the growth in the test on MDA-MB-435 melanoma is 107%; with SW-620 colon, 93%; with MCF7 breast it was 52.7%; in the test with HCT-116 colon, 6.75% (active); in the test on HCC-2998 colon it was 105%; in the test on KM12 colon, 92%. In addition, the growth in the test with MDA-MB-468 breast is 78.3%.
For `NNc1ncnc2sc3c(c12)CCN(Cc1ccccc1)C3`, the growth is 40.1% with SR leukemia; 39.3% with RPMI-8226 leukemia; 20% in the test on OVCAR-8 ovarian; 70.6% with OVCAR-5 ovarian; 28.6% in the test with OVCAR-4 ovarian; 72.3% in the test with SK-OV-3 ovarian. For the same molecule, the growth in the test on IGROV1 ovarian is 83.2%; in the test with OVCAR-3 ovarian, 13.4%; with HS 578T breast, 72.3%; in the test with NCI/ADR-RES ovarian it was 35.3%; in the test with T-47D breast, 24.8%; in the test on BT-549 breast, 55%. The growth with MDA-MB-435 melanoma is 77.7%; with SW-620 colon, 46.6%; with MCF7 breast, 9.55% (active); in the test with HCT-116 colon it was 42.6%; with HCC-2998 colon it was 52.1%; in the test with KM12 colon it was 53.8%. The growth with MDA-MB-468 breast was 13.2%.
For the molecule `Cc1cccc(/C=C/c2ccc(NC(=S)NCCCCN(C)C)cc2)c1`, the growth in the test on SR leukemia is -17.4% (active); in the test on RPMI-8226 leukemia, -26.1% (active); in the test on OVCAR-8 ovarian, -62.3% (active); with OVCAR-5 ovarian, -94.2% (active); with OVCAR-4 ovarian it was -93.7% (active); in the test with SK-OV-3 ovarian, -65.9% (active). Moreover, the growth with IGROV1 ovarian was -91% (active); in the test with OVCAR-3 ovarian, -55.4% (active); with HS 578T breast, -54% (active); with NCI/ADR-RES ovarian it was -95.1% (active); with T-47D breast it was -67.8% (active); with BT-549 breast it was -72.6% (active). For the same molecule, the growth was -90% (active) in the test on MDA-MB-435 melanoma; -85.3% (active) in the test with SW-620 colon; -73.7% (active) in the test on MCF7 breast; -45.1% (active) in the test with HCT-116 colon; -92.7% (active) in the test on HCC-2998 colon; -48.6% (active) with KM12 colon. The growth in the test on MDA-MB-468 breast was -83.5% (active).
As to `Cc1[nH]nc2ccc3nc(-c4cn[nH]c4C(F)(F)F)c4c(c3c12)CCCC4`, the growth in the test on SR leukemia was 16.6%; in the test on RPMI-8226 leukemia it was 1.04% (active); in the test with OVCAR-8 ovarian it was 4.15% (active); in the test with OVCAR-5 ovarian it was 3.15% (active); in the test with OVCAR-4 ovarian, 29.6%; in the test on SK-OV-3 ovarian, -54.2% (active). The growth with IGROV1 ovarian is -42.4% (active); in the test on OVCAR-3 ovarian it was -15% (active); in the test with HS 578T breast, -28.6% (active); in the test on NCI/ADR-RES ovarian, 19.8%; in the test on T-47D breast, 3.05% (active); in the test on BT-549 breast, -82.4% (active). Also, the growth in the test with MDA-MB-435 melanoma is 21.6%; in the test with SW-620 colon, -31.1% (active); in the test with MCF7 breast, 5.54% (active); in the test with HCT-116 colon it was -49% (active); in the test with HCC-2998 colon it was -16.6% (active); in the test with KM12 colon, 9.09% (active). In addition, the growth in the test with MDA-MB-468 breast was -45.6% (active).
For `C=CC(=O)N1CCN(c2ccc3nc4c(nc3c2C(F)(F)F)C(=O)c2ncccc2C4=O)CC1`, the growth with SR leukemia was 33.2%; with RPMI-8226 leukemia, -20.2% (active); with OVCAR-8 ovarian, -9.34% (active); in the test with OVCAR-5 ovarian, 2.97% (active); in the test with OVCAR-4 ovarian, -96.4% (active); in the test with SK-OV-3 ovarian, 91.1%. Further, the growth in the test with IGROV1 ovarian was -42.6% (active); in the test on OVCAR-3 ovarian, -15.3% (active); in the test with HS 578T breast it was 75.8%; with NCI/ADR-RES ovarian, 47.5%; in the test on T-47D breast it was -4.37% (active); in the test with BT-549 breast it was 10.1%. For the same molecule, the growth in the test on MDA-MB-435 melanoma is -71.1% (active); in the test on SW-620 colon, 4.1% (active); with MCF7 breast, -66.8% (active); in the test on HCT-116 colon, -25.7% (active); in the test on HCC-2998 colon it was 5.17% (active); in the test with KM12 colon, 9.15% (active). For the same molecule, in the test on MDA-MB-468 breast, the growth is -69.3% (active).
For `NS(=O)(=O)c1ccc(Nc2nc(N/N=C/c3cc(Br)c(O)c(Br)c3)nc(Nc3ccccc3)n2)cc1`, the growth was -12.1% (active) in the test on SR leukemia; 79.4% in the test on RPMI-8226 leukemia; 57.7% with OVCAR-8 ovarian; 106% in the test with OVCAR-5 ovarian; 71.2% with OVCAR-4 ovarian; 99.7% with SK-OV-3 ovarian. Further, the growth in the test on IGROV1 ovarian was 59.5%; in the test with OVCAR-3 ovarian it was 20.2%; in the test on HS 578T breast, -8.25% (active); in the test on NCI/ADR-RES ovarian it was 98%; in the test with T-47D breast it was 25.5%; in the test on BT-549 breast, -14.3% (active). The growth in the test on MDA-MB-435 melanoma is 56.5%; in the test on SW-620 colon, 41.2%; in the test with MCF7 breast, 37.7%; in the test with HCT-116 colon it was 28.9%; in the test on HCC-2998 colon, 5.2% (active); in the test on KM12 colon, 61.7%. Besides, the growth in the test with MDA-MB-468 breast was -57.4% (active).
In the case of `O=C(CSc1nc2c(c(=O)[nH]1)CCCC2)Nc1ccccc1C(=O)O`, the growth was 88.5% with SR leukemia; 104% in the test with RPMI-8226 leukemia; 109% in the test on OVCAR-8 ovarian; 106% in the test on OVCAR-5 ovarian; 125% in the test with OVCAR-4 ovarian; 106% with SK-OV-3 ovarian. Further, the growth in the test on IGROV1 ovarian was 110%; in the test with OVCAR-3 ovarian, 91.7%; in the test with HS 578T breast it was 108%; with NCI/ADR-RES ovarian, 112%; with T-47D breast it was 105%; in the test with BT-549 breast, 117%. In addition, the growth in the test on MDA-MB-435 melanoma was 109%; with SW-620 colon it was 116%; in the test on MCF7 breast, 85.9%; in the test with HCT-116 colon, 96.2%; with HCC-2998 colon, 123%; with KM12 colon, 103%. Besides, the growth in the test with MDA-MB-468 breast is 100%.
Turning to `N#Cc1ccc(C(=O)CSc2nc3c(c(Nc4ccc(S(N)(=O)=O)cc4)n2)CCC3)cc1`, the growth was 58.9% in the test on SR leukemia; 79.2% in the test with RPMI-8226 leukemia; 3.1% (active) with OVCAR-8 ovarian; 70.8% in the test on OVCAR-5 ovarian; 43.9% with OVCAR-4 ovarian; 67.2% with SK-OV-3 ovarian. For the same molecule, the growth in the test with IGROV1 ovarian was 15.8%; in the test on OVCAR-3 ovarian, 97.1%; with HS 578T breast, 26.1%; with NCI/ADR-RES ovarian, 53%; in the test on T-47D breast, 71.7%; in the test with BT-549 breast, 83.3%. In addition, the growth in the test on MDA-MB-435 melanoma was 86.6%; in the test on SW-620 colon it was 47.8%; in the test on MCF7 breast, 19.2%; in the test with HCT-116 colon, 15.7%; with HCC-2998 colon it was 15.8%; in the test with KM12 colon, 64.2%. In the test on MDA-MB-468 breast, the growth is 60.4%.
